Compounds without any hit were thinned out: in the full panel of roughly 79,000, 15% have a hit. The source made the active and inactive calls. No stated cut-off is given here; in the data, active means growth inhibition above about 70%; inactive means the rest.
Assays:
[1] = NCI Yeast Anticancer Drug Screen. Data for the wt1 strain (AID 149);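 further: 0% = growth of vehicle-treated wt1 cultures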; conditions: S. cerevisiae wt1 strain (SPY 50644) growth inhibition, active compounds read high
Procedure, shortened: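 The wt1 strain was treated with compounds, and growth was compared with vehicle-treated cultures to give inhibition.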

[2] = NCI Yeast Anticancer Drug Screen. Data for the rad50EPP+ strain (AID 151);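 further: 0% = growth of vehicle-treated control cultures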; conditions: S. cerevisiae rad50 mutant strain, active compounds read high
Procedure, shortened: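 Growth inhibition read against vehicle controls in rad50EPP+ yeast, a strain altered in DNA damage repair, after compound exposure.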

[3] = NCI Yeast Anticancer Drug Screen. Data for the rad50 strain (AID 155);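 further: 0% = growth of vehicle-only cultures of the same strain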; conditions: S. cerevisiae rad50 strain growth inhibition, active compounds read high
Procedure, shortened: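 Cells are treated with compound, grown, and their growth is then scored against vehicle-only cultures of the same repair-deficient yeast strain.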

[4] = NCI Yeast Anticancer Drug Screen. Data for the mec2-1 strain (AID 157); conditions: S. cerevisiae mec2-1 strain, active compounds read high
Procedure, shortened: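 Yeast mec2-1 mutant treated with compound. Readout: growth inhibition vs vehicle controls.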

[5] = NCI Yeast Anticancer Drug Screen. Data for the rad14 strain (AID 159);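 further: 0% = growth of vehicle-treated control cultures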; conditions: S. cerevisiae rad14 strain growth inhibition, active compounds read high
Procedure, shortened: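 Readout: yeast growth inhibition, referenced to vehicle-only cultures. Strain bears a defined alteration in DNA damage repair.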

[6] = NCI Yeast Anticancer Drug Screen. Data for the sgs1 mgt1 strain (AID 161);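 further: 0% = growth of cultures given vehicle only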; conditions: S. cerevisiae sgs1 mgt1 strain, active compounds read high
Procedure, shortened: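 Test agents were incubated with a DNA-repair-mutant yeast strain. Growth was then read and compared against vehicle-treated controls.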

[7] = NCI Yeast Anticancer Drug Screen. Data for the CLN2oe strain (AID 163);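 further: 0% = growth of vehicle-only control cultures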; conditions: S. cerevisiae CLN2oe strain, active compounds read high
Procedure, shortened: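 Read-out: yeast growth inhibition, expressed relative to vehicle-only controls. The strain bears an engineered cell-cycle alteration.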

[8] = NCI Yeast Anticancer Drug Screen. Data for the cln2 rad14 strain (AID 165);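 further: 0% = growth equal to vehicle treated cultures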; conditions: S. cerevisiae cln2 rad14 strain, active compounds read high
Procedure, shortened: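 cln2 rad14 yeast strain; compound exposure; growth inhibition read vs vehicle controls.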

[9] = NCI Yeast Anticancer Drug Screen. Data for the bub3 strain (AID 167); conditions: S. cerevisiae bub3 mutant strain, active compounds read high
Procedure, shortened: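 Part of a panel of yeast mutants defective in DNA damage repair or cell cycle regulation. Each strain is grown with compound, and inhibition is calculated relative to solvent-treated cultures.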

[10] = NCI Yeast Anticancer Drug Screen. Data for the mlh1 strain (AID 171);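 further: 0% = growth of vehicle-treated control cultures of the same strain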; conditions: S. cerevisiae mlh1 strain growth inhibition, active compounds read high
Procedure, shortened: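 Read-out: growth inhibition versus vehicle controls. Strain: engineered yeast with a defined DNA repair or cell cycle defect, compound-treated.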

[11] = NCI Yeast Anticancer Drug Screen. Data for the sgs1 strain (AID 173);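 further: 0% = growth of vehicle-only control cultures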; conditions: S. cerevisiae sgs1 mutant, active compounds read high
Procedure, shortened: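 Read-out: yeast growth inhibition relative to vehicle controls, following compound exposure of a strain with a defined DNA repair/cell cycle alteration.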

[12] = NCI Yeast Anticancer Drug Screen. Data for the mlh1 rad18 strain (AID 175); conditions: S. cerevisiae mlh1 rad18 strain growth inhibition, active compounds read high
Procedure, shortened: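 Yeast w/ defined DNA-repair lesions; compound exposure; growth vs vehicle controls → % inhibition.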

[13] = NCI Yeast Anticancer Drug Screen. Data for the rad18 strain (AID 177); conditions: S. cerevisiae rad18 mutant growth inhibition, active compounds read high
Procedure, shortened: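 Readout: growth inhibition vs vehicle controls. Cells: genetically altered yeast strain, DNA repair defect.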

[14] = NCI Yeast Anticancer Drug Screen. Data for the wt2 strain (AID 169);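 further: 0% = growth of vehicle-treated yeast cultures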; conditions: S. cerevisiae wt2 strain growth inhibition, active compounds read high
Procedure, shortened: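 Read-out: growth inhibition versus vehicle-treated control cultures after compound exposure of the yeast strain.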

[15] = at 5.0 µM (retest, dose inferred, filed as 0.5)
[16] = at 50.0 µM (retest, dose inferred, filed as 5.0)

Measured: growth inhibition

Cc1[nH]nc(C(F)(F)F)c1N=NN(C)C
active: [1]; at 33.0 µM 99% | [1]; at 100.0 µM 99% | [2]; at 11.0 µM 73% | [2]; at 33.0 µM 96% | [2]; at 100.0 µM 98% | [3]; [15] 91% | [3]; at 11.0 µM 87% | [3]; at 33.0 µM 99% | [3]; [16] 97% | [3]; at 50.0 µM 99.3% | [3]; at 100.0 µM 98% | [4]; [15] 96% | [4]; at 33.0 µM 99% | [4]; [16] 99% | [4]; at 50.0 µM 99.7% | [4]; at 100.0 µM 98% | [5]; at 33.0 µM 99% | [5]; at 100.0 µM 99% | [6]; [15] 78% | [6]; [16] 98% | [7]; at 33.0 µM 99% | [7]; at 100.0 µM 99% | [8]; [15] 81% | [8]; [16] 99% | [8]; at 50.0 µM 99.1% | [9]; at 33.0 µM 98% | [9]; [16] 98% | [9]; at 50.0 µM 99.5% | [9]; at 100.0 µM 98% | [10]; at 33.0 µM 99% | [10]; at 100.0 µM 99% | [11]; at 11.0 µM 75% | [11]; at 33.0 µM 99% | [11]; at 100.0 µM 99% | [12]; [16] 98% | [12]; at 50.0 µM 91.1% | [13]; at 11.0 µM 79% | [13]; at 33.0 µM 99% | [13]; at 100.0 µM 99%
inactive: [1]; at 1.2 µM -4% | [1]; at 3.7 µM 37% | [1]; at 11.0 µM 46% | [2]; at 1.2 µM 3% | [2]; at 3.7 µM 35% | [3]; at 1.2 µM 10% | [3]; at 3.7 µM 51% | [4]; at 1.2 µM 2% | [4]; at 3.7 µM 32% | [4]; at 11.0 µM 61% | [5]; at 1.2 µM 2% | [5]; at 3.7 µM 10% | [5]; at 11.0 µM 54% | [6]; at 50.0 µM 45% | [7]; at 1.2 µM -1% | [7]; at 3.7 µM 8% | [7]; at 11.0 µM 51% | [9]; at 1.2 µM -10% | [9]; at 3.7 µM -8% | [9]; [15] 30% | [9]; at 11.0 µM 45% | [10]; at 1.2 µM 4% | [10]; at 3.7 µM 48% | [10]; at 11.0 µM 52% | [11]; at 1.2 µM 12% | [11]; at 3.7 µM 48% | [12]; [15] 25% | [13]; at 1.2 µM 10% | [13]; at 3.7 µM 47%

CNc1ccc2[nH]c3ccccc3c2c1
inactive: [1]; at 1.2 µM 0% | [1]; at 3.7 µM 0% | [1]; at 11.0 µM 1% | [1]; at 33.0 µM -4% | [1]; at 100.0 µM 28% | [2]; at 1.2 µM 1% | [2]; at 3.7 µM -2% | [2]; at 11.0 µM -4% | [2]; at 33.0 µM 26% | [2]; at 100.0 µM 65% | [3]; at 1.2 µM -1% | [3]; at 3.7 µM -2% | [3]; [15] 7% | [3]; at 11.0 µM -2% | [3]; at 33.0 µM 1% | [3]; [16] 25% | [3]; at 100.0 µM 58% | [4]; at 1.2 µM -1% | [4]; at 3.7 µM 1% | [4]; [15] -1% | [4]; at 11.0 µM 0% | [4]; at 33.0 µM 1% | [4]; [16] -5% | [4]; at 50.0 µM 62.9% | [4]; at 100.0 µM 59% | [5]; at 1.2 µM -3% | [5]; at 3.7 µM -5% | [5]; at 11.0 µM -3% | [5]; at 33.0 µM 4% | [6]; [15] -11% | [6]; [16] 13% | [7]; at 1.2 µM -6% | [7]; at 3.7 µM -7% | [7]; at 11.0 µM 0% | [7]; at 33.0 µM -5% | [7]; at 100.0 µM 52% | [8]; [15] -14% | [8]; [16] 20% | [8]; at 50.0 µM 15.2% | [9]; at 1.2 µM -4% | [9]; at 3.7 µM -7% | [9]; [15] -11% | [9]; at 11.0 µM -8% | [9]; at 33.0 µM -10% | [9]; [16] -4% | [9]; at 50.0 µM 66.6% | [9]; at 100.0 µM 54% | [14]; at 1.2 µM -1% | [14]; at 3.7 µM -1% | [14]; at 11.0 µM 3% | [14]; at 33.0 µM 5% | [14]; at 100.0 µM 59% | [10]; at 1.2 µM 3% | [10]; at 3.7 µM 1% | [10]; at 11.0 µM 0% | [10]; at 33.0 µM 1% | [10]; at 100.0 µM 65% | [11]; at 1.2 µM 0% | [11]; at 3.7 µM 4% | [11]; at 11.0 µM 3% | [11]; at 33.0 µM 11% | [12]; [15] -20% | [13]; at 1.2 µM 2% | [13]; at 3.7 µM 0% | [13]; at 11.0 µM -11% | [13]; at 33.0 µM 18%
active: [3]; at 50.0 µM 90% | [5]; at 100.0 µM 80% | [6]; at 50.0 µM 80.9% | [11]; at 100.0 µM 83% | [12]; [16] 77% | [12]; at 50.0 µM 82.7% | [13]; at 100.0 µM 85%

Cc1ccc(Nc2n[nH]c(=S)s2)cc1C
active: [1]; at 100.0 µM 81% | [3]; [15] 93% | [3]; [16] 94% | [3]; at 50.0 µM 78.8% | [3]; at 100.0 µM 84% | [4]; [15] 96% | [4]; [16] 95% | [4]; at 100.0 µM 79% | [5]; at 100.0 µM 89% | [6]; [16] 90% | [7]; at 100.0 µM 76% | [8]; [16] 92% | [9]; [16] 91% | [9]; at 100.0 µM 80% | [14]; at 100.0 µM 85% | [10]; at 100.0 µM 83% | [11]; at 100.0 µM 77% | [12]; [15] 99% | [12]; [16] 99% | [13]; at 100.0 µM 87%
inactive: [1]; at 1.2 µM -23% | [1]; at 3.7 µM -22% | [1]; at 11.0 µM -19% | [1]; at 33.0 µM 1% | [2]; at 1.2 µM -7% | [2]; at 3.7 µM -5% | [2]; at 11.0 µM -21% | [2]; at 33.0 µM -9% | [2]; at 100.0 µM 48% | [3]; at 1.2 µM 14% | [3]; at 3.7 µM 17% | [3]; at 11.0 µM 21% | [3]; at 33.0 µM 54% | [4]; at 1.2 µM 1% | [4]; at 3.7 µM 0% | [4]; at 11.0 µM 10% | [4]; at 33.0 µM 11% | [4]; at 50.0 µM 67.7% | [5]; at 1.2 µM -33% | [5]; at 3.7 µM -29% | [5]; at 11.0 µM -17% | [5]; at 33.0 µM 65% | [6]; [15] 5% | [7]; at 1.2 µM 3% | [7]; at 3.7 µM -8% | [7]; at 11.0 µM -5% | [7]; at 33.0 µM -10% | [8]; [15] 65% | [9]; at 1.2 µM 6% | [9]; at 3.7 µM 12% | [9]; [15] 38% | [9]; at 11.0 µM 18% | [9]; at 33.0 µM 36% | [14]; at 1.2 µM -33% | [14]; at 3.7 µM -23% | [14]; at 11.0 µM -28% | [14]; at 33.0 µM 28% | [10]; at 1.2 µM -34% | [10]; at 3.7 µM -21% | [10]; at 11.0 µM -15% | [10]; at 33.0 µM 28% | [11]; at 1.2 µM -28% | [11]; at 3.7 µM -35% | [11]; at 11.0 µM -28% | [11]; at 33.0 µM 28% | [12]; at 50.0 µM 69.7% | [13]; at 1.2 µM 1% | [13]; at 3.7 µM -1% | [13]; at 11.0 µM 12% | [13]; at 33.0 µM 67%

— PubChem BioAssay (NCI)
